The results in this text go back to PubChem BioAssay (NCI).

Molecules are shown by their SMILES. The panel holds about 79,000 compounds, 15% with a hit somewhere; the sample as a whole holds those more often. A number with no mark means an inactive call. Activity calls are given as the source filed them. Rule as the data show it: active = growth inhibition above about 70%; inactive = the rest.

Test [1] can be described thus: NCI Yeast Anticancer Drug Screen. Data for the rad50 strain (AID 155).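 Also: 0% = growth of vehicle-only cultures of the same strain.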 The note with it: S. cerevisiae rad50 strain growth inhibition, stronger effect = higher value. In outline:
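Growth of the mutant yeast was measured after compound exposure and referenced to vehicle-treated cultures.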

Test [2] in a line: NCI Yeast Anticancer Drug Screen. Data for the mec2-1 strain (AID 157). To be noted: S. cerevisiae mec2-1 strain, stronger effect = higher value. The gist of the method:
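Mutant yeast (mec2-1) grown with compound; growth inhibition relative to vehicle control reported.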

A short description of test [3]: NCI Yeast Anticancer Drug Screen. Data for the sgs1 mgt1 strain (AID 161).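 Also: 0% = growth of cultures given vehicle only.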 To be noted: S. cerevisiae sgs1 mgt1 strain, stronger effect = higher value. The gist of the method:
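Percent growth inhibition was derived by comparing compound-exposed mutant yeast with vehicle-exposed cultures. The strain carries alterations in DNA damage repair.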

Test [4] is described as follows: NCI Yeast Anticancer Drug Screen. Data for the cln2 rad14 strain (AID 165).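 Also: 0% = growth equal to vehicle treated cultures.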 To be noted: S. cerevisiae cln2 rad14 strain, stronger effect = higher value. In outline:
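Readout is yeast growth inhibition versus vehicle-treated controls, using a strain with cln2 and rad14 alterations exposed to compound.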

Test [5] in a line: NCI Yeast Anticancer Drug Screen. Data for the bub3 strain (AID 167). The note with it: S. cerevisiae bub3 mutant strain, stronger effect = higher value. The gist of the method: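 Whole-cell yeast assay. The mutant strain was incubated with compounds, and growth inhibition was determined by comparison with vehicle-treated cells.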
Test [6] can be described thus: NCI Yeast Anticancer Drug Screen. Data for the mlh1 rad18 strain (AID 175). To be noted: S. cerevisiae mlh1 rad18 strain growth inhibition, stronger effect = higher value. The gist of the method: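 Genetically defined yeast (DNA repair-deficient) exposed to compounds; growth inhibition determined relative to vehicle.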
Setting [7] is: at 5.0 µM (retest, dose inferred, filed as 0.5).
The mark [8] stands for this setting: at 50.0 µM (retest, dose inferred, filed as 5.0).

For `CCOC(=O)Oc1ccc(C)cc1[N+](=O)[O-]`, the growth inhibition was -1% in test [1] (setting [7]); 13% in test [1] (setting [8]); 67.6% in test [1] (at 50.0 µM); -4% in test [2] (setting [7]); 1% in test [2] (setting [8]); 31.1% in test [2] (at 50.0 µM). The growth inhibition is -1% in test [3] (setting [7]); 2% in test [3] (setting [8]); 47.5% in test [3] (at 50.0 µM); 2% in test [4] (setting [7]); 12% in test [4] (setting [8]); 55.6% in test [4] (at 50.0 µM). Moreover, the growth inhibition in test [5] (setting [7]) was -1%; in test [5] (setting [8]), 4%; in test [5] (at 50.0 µM) it was 23.6%; in test [6] (setting [7]) it was -3%; in test [6] (setting [8]), 20%; in test [6] (at 50.0 µM), 88.3% (active).
With `NNc1cc(Cl)ccc1Cl`, the growth inhibition in test [1] (setting [7]) is 73% (active); in test [1] (setting [8]), 93% (active); in test [1] (at 50.0 µM) it was 90.7% (active); in test [2] (setting [7]), 91% (active); in test [2] (setting [8]), 99% (active); in test [2] (at 50.0 µM) it was 91.8% (active). Besides, the growth inhibition in test [3] (setting [7]) is 57%; in test [3] (setting [8]), 98% (active); in test [3] (at 50.0 µM) it was 94% (active); in test [4] (setting [7]), 80% (active); in test [4] (setting [8]), 98% (active); in test [4] (at 50.0 µM), 91.8% (active). Further, the growth inhibition in test [5] (setting [7]) is 89% (active); in test [5] (setting [8]), 99% (active); in test [5] (at 50.0 µM), 91.5% (active); in test [6] (setting [7]) it was 55%; in test [6] (setting [8]) it was 100% (active); in test [6] (at 50.0 µM), 90.7% (active).
Take `C/C(=N\NC(=S)NNC(=S)N1CCCc2ccccc21)c1ccccn1`: the growth inhibition in test [1] (setting [7]) was 3%; in test [1] (setting [8]), 96% (active); in test [1] (at 50.0 µM) it was 95.9% (active); in test [2] (setting [7]), -16%; in test [2] (setting [8]), 96% (active); in test [2] (at 50.0 µM), 95.7% (active). The growth inhibition in test [3] (setting [7]) was 30%; in test [3] (setting [8]), 97% (active); in test [3] (at 50.0 µM), 96.7% (active); in test [4] (setting [7]), -23%; in test [4] (setting [8]), 96% (active); in test [4] (at 50.0 µM), 95.8% (active). Besides, the growth inhibition in test [5] (setting [7]) is -6%; in test [5] (setting [8]), 97% (active); in test [5] (at 50.0 µM), 90.7% (active); in test [6] (setting [7]), 5%; in test [6] (setting [8]), 95% (active); in test [6] (at 50.0 µM), 95.6% (active).
Consider `CC(C)CC(C(=O)SCC(C)N1CCCC1)c1ccccc1` (stereo not drawn), for which the growth inhibition is 0% in test [1] (setting [7]); 35% in test [1] (setting [8]); 48% in test [1] (at 50.0 µM); 8% in test [2] (setting [7]); 33% in test [2] (setting [8]); 36.1% in test [2] (at 50.0 µM). For the same molecule, the growth inhibition is 26% in test [3] (setting [7]); 56% in test [3] (setting [8]); 49.6% in test [3] (at 50.0 µM); 12% in test [4] (setting [7]); 43% in test [4] (setting [8]); 71.4% (active) in test [4] (at 50.0 µM). For the same molecule, the growth inhibition is 15% in test [5] (setting [7]); 59% in test [5] (setting [8]); 51.8% in test [5] (at 50.0 µM); 11% in test [6] (setting [7]); 37% in test [6] (setting [8]); 59.2% in test [6] (at 50.0 µM).
As for `O=NN(CCCl)C(=O)Nc1cc(=O)[nH]c(SCc2ccccc2)n1`, the growth inhibition in test [1] (setting [7]) was -23%; in test [1] (setting [8]), 52%; in test [1] (at 50.0 µM) it was 8.95%; in test [2] (setting [7]), 3%; in test [2] (setting [8]), 10%; in test [2] (at 50.0 µM), -3.6%. Moreover, the growth inhibition in test [3] (setting [7]) is -10%; in test [3] (setting [8]) it was 33%; in test [3] (at 50.0 µM) it was 4.7%; in test [4] (setting [7]) it was 14%; in test [4] (setting [8]) it was 12%; in test [4] (at 50.0 µM) it was 45.5%. Further, the growth inhibition in test [5] (setting [7]) is 5%; in test [5] (setting [8]), 30%; in test [5] (at 50.0 µM), 16.9%; in test [6] (setting [7]), -11%; in test [6] (setting [8]), 70% (active); in test [6] (at 50.0 µM), 66.5%.
As to `NC(=O)C1CCCN1C(=O)C1CCCN(Cc2ccc(CN3CCCC(C(=O)N4CCCC4C(N)=O)C3)cc2)C1` (stereo not drawn), the growth inhibition in test [1] (setting [7]) was -1%; in test [1] (setting [8]), -5%; in test [1] (at 50.0 µM), 91.5% (active); in test [2] (setting [7]), 8%; in test [2] (setting [8]), 1%; in test [2] (at 50.0 µM), 74.2% (active). Further, the growth inhibition in test [3] (setting [7]) was -10%; in test [3] (setting [8]), -11%; in test [3] (at 50.0 µM) it was 74.4% (active); in test [4] (setting [7]), -13%; in test [4] (setting [8]), 11%; in test [4] (at 50.0 µM) it was 74.7% (active). The growth inhibition was 16% in test [5] (setting [7]); 13% in test [5] (setting [8]); 78.8% (active) in test [5] (at 50.0 µM); -10% in test [6] (setting [7]); -12% in test [6] (setting [8]); 78.3% (active) in test [6] (at 50.0 µM).
Turning to `COC(=O)C1=C(C)NC(C)=C(C(=O)OC)C1c1ccc(/[N+]([O-])=C/c2ccccc2)cc1`, the growth inhibition in test [1] (setting [7]) is 4%; in test [1] (setting [8]), 43%; in test [1] (at 50.0 µM) it was 85% (active); in test [2] (setting [7]) it was 5%; in test [2] (setting [8]), 34%; in test [2] (at 50.0 µM), 70.8% (active). Further, the growth inhibition in test [3] (setting [7]) was 13%; in test [3] (setting [8]), 25%; in test [3] (at 50.0 µM), 96.4% (active); in test [4] (setting [7]) it was -1%; in test [4] (setting [8]) it was 40%; in test [4] (at 50.0 µM) it was 60.2%. Besides, the figures for the growth inhibition in test [6] (setting [7]), in test [6] (setting [8]) and in test [6] (at 50.0 µM) were -7%, 67% and 93.2% (active), respectively.
On to `CCCCCCCCC1(OCCCS(=O)(=O)O)COc2ccccc2OCCOCCOc2ccccc2OC1`, for which the growth inhibition is -13% in test [1] (setting [7]); 87% (active) in test [1] (setting [8]); 97.9% (active) in test [1] (at 50.0 µM); -4% in test [2] (setting [7]); 74% (active) in test [2] (setting [8]); 87% (active) in test [2] (at 50.0 µM). Further, the growth inhibition in test [3] (setting [7]) was -6%; in test [3] (setting [8]), 73% (active); in test [3] (at 50.0 µM) it was 97.9% (active); in test [4] (setting [7]), -4%; in test [4] (setting [8]) it was 73% (active); in test [4] (at 50.0 µM), 93.6% (active). Moreover, the growth inhibition in test [6] (setting [7]) is -7%; in test [6] (setting [8]) it was 87% (active); in test [6] (at 50.0 µM), 95.2% (active).
`Nc1cc(Br)c2cccnc2c1O`: the growth inhibition in test [1] (setting [7]) was 81% (active); in test [1] (setting [8]), 98% (active); in test [1] (at 50.0 µM), 97.2% (active); in test [2] (setting [7]), 44%; in test [2] (setting [8]) it was 98% (active); in test [2] (at 50.0 µM), 94.7% (active). Also, the growth inhibition is 67% in test [3] (setting [7]); 98% (active) in test [3] (setting [8]); 98% (active) in test [3] (at 50.0 µM); 35% in test [5] (setting [7]); 98% (active) in test [5] (setting [8]); 93.7% (active) in test [5] (at 50.0 µM). Also, the values for the growth inhibition in test [6] (setting [7]), in test [6] (setting [8]) and in test [6] (at 50.0 µM) were 86% (active), 98% (active) and 95.7% (active), respectively.
